Test results published in PubChem BioAssay (NCATS).
Where “and” joins values, the source holds several entries; their conditions need not be identical. Identical values can stand only once. Records with an inconclusive call do not appear. Unmarked numbers belong to inactive results. Calls of active or inactive are those of the source. The call rests on the fitted dose curve; in most records, active means well fitted inhibition curve with a large enough effect; inconclusive means small, poorly fitted or top-dose-only effect; inactive means no such curve, though single readings can be large or run the other way. Square brackets hold non-standard residues; d marks the D form. Peptide text beside a SMILES is read from it. ξ: configuration not given here. ξL = CC(C)CC(N)C(=O)O

Assay: qHTS for inhibitors of ER calcium dysfunction: SERCaMP assay screened against the NCATS CANVASS Library (AID 1347393); further: nearly all actives have a fitted effect of over 40% in size;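 on activity change, negative = inhibition: lower secreted reporter signal means inhibitor of ER calcium depletion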
Conditions: SH-SY5Y GLuc-SERCaMP (Gaussia luciferase released on ER calcium loss) secretion, thapsigargin, luminescence; series mostly up to 76.6 µM; activity change, negative = inhibition: at the top concentration
Summary of the method: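 Thapsigargin-induced ER calcium depletion drives GLuc-SERCaMP secretion from SH-SY5Y cells; compounds given 16 h beforehand were scored by lowered coelenterazine luminescence after 4 h challenge.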
On the % scale 0 is the no-effect control and ±100 the full control effect; potency means the concentration at half of the fitted maximal effect.

SMILES	activity change, negative = inhibition [%]	Potency
O[C@H]1C=C2[C@H]3CN(Cc4cc5c(cc43)OCO5)[C@H]2C[C@@H]1O	3.01	
CC[C@@H](c1cc(OC)c(OC)cc1OC)[C@H](C)[C@@H](/C(C)=C/c1cc(OC)c(OC)cc1OC)c1cc(OC)c(OC)cc1OC		2.43 µM (active) and 19.3 µM (active)
CC[C@@H](C)[C@H]1NC(=O)C(CC(C)C)NC(=O)[C@@H](CC(C)C)NC(=O)[C@H](Cc2c[nH]c3ccccc23)NC(=O)CNC(=O)[C@@H](CC(N)=O)NC1=O (stereo partly drawn) (cyclo(GW[dL][ξL][dI][dN]))	124	
CN1CCc2cc3c(c4c2C1(C)C(=O)c1cc(O)ccc1-4)OCO3 (centres undefined)		19.3 µM (active)
COc1cc2c(cc1OC)[C@@H](c1ccc3c(c1)OCO3)C(C)[C@@H](C)C2=O (some centres undefined)		34.3 µM (active)
CC(C)[C@@H]1CC(=O)c2coc3c2[C@H]1C[C@@H](C)C3=O	27	
COC(=O)[C@@]1(C)CCC[C@]2(C)c3cc(OC)ccc3CC[C@@H]12	-44.7	
CC[C@H]1[C@@H](C)[C@@H](c2cc(OC)c(OC)cc2OC)[C@H](C)[C@@H](c2cc(OC)c(OC)cc2OC)[C@@]12C=C(OC)C(=O)C=C2OC		0.86 µM (active)
O=C1CCC(=O)N(O)CCCCCNC(=O)CCC(=O)N(O)CCCCCNC(=O)CCC(=O)N(O)CCCCCN1	-11	
C[C@H](CCC(O)C(C)(O)CO)[C@@]1(O)CC[C@@]2(C)C3=C(CC[C@@]21C)[C@@]1(C)CCC(OC(=O)CCC(=O)O)C(C)(C)[C@@H]1CC3 (some centres undefined)	6.19	
COc1cc(C2C3=C(Cc4cc5c(cc42)OCO5)C(=O)OC3)cc(OC)c1OC (centres undefined)	187	
CO[C@@H]1[C@H](O)[C@@H](C)O[C@@H](OC[C@@H]2C(C)OC(=O)/C=C/[C@H](C)C(O[C@@H]3O[C@H](C)CC4(OC(=O)O[C@@H]4C)C3O)[C@@H](C)CC(C)C(=O)/C=C/[C@H]3OC23)[C@@H]1OC (some centres undefined)		8.6 µM (active)
COc1ccc([C@@H]2c3cc4c(cc3C(=O)[C@H](C)C2C)OCO4)cc1OC (some centres undefined)	14.1	
C/C(=C\[C@H](C)C(=O)C[C@H](O)CC1CC(=O)NC(=O)C1)[C@@H]1OC(=O)CCCC/C=C/[C@@H](O)C[C@@H]1C	25.8	
CC1=C[C@H]2[C@H]3C(=O)C(c4ccc(O)cc4)=C[C@@]3(c3ccc(O)cc3)[C@@H]1C(=O)[C@]2(C)O	182	
C=C1C(=O)O[C@H]2[C@H]1CCC(C)=C1CC[C@@](C)(O)[C@@H]12		2.72 µM (active)
C/C(=C\[C@H](C)C(=O)/C=C/CC1CC(=O)NC(=O)C1)[C@@H]1OC(=O)CCCC/C=C/[C@H](O)[C@@H](O)[C@@H]1C		19.3 µM (active)
COc1ccc([C@@H]2c3cc4c(cc3C[C@H](C)C2C)OCO4)cc1OC (some centres undefined)	13.4	
C/C1=C/[C@@H](C)[C@H](O)C/C=C/CC/C=C/C(=O)O[C@@H]1[C@H](C)C(=O)CCCC1CC(=O)NC(=O)C1	30.5	
